Assay results taken from PubChem BioAssay (EPA / NIEHS).
Active and inactive are the calls of the source. The calls were made as follows: active = hit-call score of the fitted dose curve at least 0.9, where 1 is the maximum; inactive = score below 0.9.

Assays:
Details in all cases: mRNA level, 48 h; actives raise or lower the signal
[1] = read-out: Cytochrome P450 (CYP24A1), CYP24A1 (gene 1591); experiment: LTEA_HepaRG_CYP24A1: Life Technologies and Expression Analysis (LTEA) Assay for Cytochrome P450 (CYP24A1) using HepaRG (AID 2283478)
Summary of the method: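 HepaRG cells plated 48 h, then exposed in duplicate in serum-free induction medium for 48 h to 8-point half-log series from 100 uM in 0.5% DMSO. CYP24A1 mRNA by Fluidigm qRT-PCR, normalized to ACTB, GAPDH, POLR2A; bidirectional fit versus DMSO.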

[2] = read-out: Cytochrome P450 (CYP1A2), CYP1A2 (gene 1544); experiment: LTEA_HepaRG_CYP1A2: Life Technologies and Expression Analysis (LTEA) Assay for Cytochrome P450 (CYP1A2) using HepaRG (AID 2283479)
Summary of the method: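 Differentiated human HepaRG cells in serum-free induction medium exposed 48 hours in duplicate to 8 half-log concentrations from 100 uM, 0.5% DMSO. CYP1A2 mRNA quantified by qRT-PCR, normalized to ACTB, GAPDH and POLR2A; bidirectional fitting versus DMSO.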

[3] = read-out: cysteine-aspartic acid protease (CASP8), CASP8 (gene 841); experiment: LTEA_HepaRG_CASP8: Life Technologies and Expression Analysis (LTEA) Assay for cysteine-aspartic acid protease (CASP8) using HepaRG (AID 2283480)
Summary of the method: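 qRT-PCR readout of CASP8 mRNA, normalized to three housekeeping genes, after 48 h chemical exposure of HepaRG cells; 8-point half-log series, top 100 uM, 0.5% DMSO vehicle. Bidirectional curve fitting against DMSO baseline.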

[4] = read-out: Cytochrome P450 (CYP2B6), CYP2B6 (gene 1555); experiment: LTEA_HepaRG_CYP2B6: Life Technologies and Expression Analysis (LTEA) Assay for Cytochrome P450 (CYP2B6) using HepaRG (AID 2283481)
Summary of the method: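 Differentiated human HepaRG cells in serum-free induction medium, dosed in duplicate for 48 h over 8 half-log concentrations topping at 100 uM (0.5% DMSO). CYP2B6 mRNA measured by TaqMan qRT-PCR, normalized to ACTB, GAPDH, POLR2A; bidirectional fit versus DMSO.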

[5] = read-out: Cytochrome P450 2C19 (Homo sapiens) (UniProt P33261); experiment: LTEA_HepaRG_CYP2C19: Life Technologies and Expression Analysis (LTEA) Assay for CYP2C19 using HepaRG (AID 2283482)
Summary of the method: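 Differentiated HepaRG cells in serum-free induction medium exposed 48 h in duplicate, 8 concentrations from 100 uM by half-log steps in 0.5% DMSO. CYP2C19 mRNA measured by TaqMan qRT-PCR, normalized to ACTB, GAPDH, POLR2A. Bidirectional fit versus DMSO.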

CYP2C8 (gene 1558) = experiment: LTEA_HepaRG_CYP2C8: Life Technologies and Expression Analysis (LTEA) Assay for CYP2C8 using HepaRG (AID 2283483)
Summary of the method: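 HepaRG (human liver line), 48 h chemical exposure, 8-pt half-log series from 100 uM, 0.5% DMSO vehicle. Readout: CYP2C8 transcript by qRT-PCR, housekeeping-normalized. Bidirectional fit vs DMSO baseline.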

CYP2C9 (gene 1559) = experiment: LTEA_HepaRG_CYP2C9: Life Technologies and Expression Analysis (LTEA) Assay for CYP2C9 using HepaRG (AID 2283484)
Summary of the method: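 HepaRG, 48 h dosing, 8-pt half-log series, top 100 uM, 0.5% DMSO vehicle. Read-out: CYP2C9 transcript by TaqMan qRT-PCR, housekeeping-normalized (ACTB/GAPDH/POLR2A). Gain or loss fitted vs DMSO baseline.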

CYP2E1 (gene 1571) = experiment: LTEA_HepaRG_CYP2E1: Life Technologies and Expression Analysis (LTEA) Assay for CYP2E1 using HepaRG (AID 2283485)
Summary of the method: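 CYP2E1 transcript measured by Fluidigm qRT-PCR against three housekeeping genes in human HepaRG cells treated 48 h (top 100 uM, half-log steps, 0.5% DMSO vehicle). Gain or loss fitted relative to DMSO baseline.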

[6] = read-out: Cytochrome P450 3A4 (Homo sapiens) (UniProt P08684); experiment: LTEA_HepaRG_CYP3A4: Life Technologies and Expression Analysis (LTEA) Assay for CYP3A4 using HepaRG (AID 2283487)
Summary of the method: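 Differentiated HepaRG cells in serum-free induction medium exposed in duplicate for 48 h to 8 half-log concentrations up to 100 uM in 0.5% DMSO. CYP3A4 mRNA measured by qRT-PCR normalized to ACTB, GAPDH and POLR2A; bidirectional fit versus DMSO.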

CYP4A11 (gene 1579) = experiment: LTEA_HepaRG_CYP4A11: Life Technologies and Expression Analysis (LTEA) Assay for CYP4A11 using HepaRG (AID 2283486)
Summary of the method: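 Differentiated HepaRG cells, 48 h after plating, exposed in duplicate for 48 h to 8 half-log concentrations up to 100 uM in 0.5% DMSO in serum-free induction medium. CYP4A11 mRNA measured by TaqMan qRT-PCR, normalized to ACTB, GAPDH and POLR2A.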

Measured: AC50

Cytochrome P450 2C19 (Homo sapiens), sequence (P33261 whole entry, looked up): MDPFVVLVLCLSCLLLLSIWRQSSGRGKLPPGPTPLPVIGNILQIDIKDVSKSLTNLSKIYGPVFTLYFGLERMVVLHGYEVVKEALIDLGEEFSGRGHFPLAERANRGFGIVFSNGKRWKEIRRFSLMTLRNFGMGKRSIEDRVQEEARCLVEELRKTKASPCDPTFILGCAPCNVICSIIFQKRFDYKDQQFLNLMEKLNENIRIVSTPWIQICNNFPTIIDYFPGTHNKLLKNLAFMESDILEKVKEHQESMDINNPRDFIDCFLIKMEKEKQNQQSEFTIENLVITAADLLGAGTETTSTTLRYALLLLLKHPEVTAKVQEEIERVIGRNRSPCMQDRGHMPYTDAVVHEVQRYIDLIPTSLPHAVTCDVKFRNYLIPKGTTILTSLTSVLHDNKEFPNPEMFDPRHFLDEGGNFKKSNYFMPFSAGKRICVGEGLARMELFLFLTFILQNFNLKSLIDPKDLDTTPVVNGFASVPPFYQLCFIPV
Cytochrome P450 3A4 (Homo sapiens), sequence (P08684 whole entry, looked up): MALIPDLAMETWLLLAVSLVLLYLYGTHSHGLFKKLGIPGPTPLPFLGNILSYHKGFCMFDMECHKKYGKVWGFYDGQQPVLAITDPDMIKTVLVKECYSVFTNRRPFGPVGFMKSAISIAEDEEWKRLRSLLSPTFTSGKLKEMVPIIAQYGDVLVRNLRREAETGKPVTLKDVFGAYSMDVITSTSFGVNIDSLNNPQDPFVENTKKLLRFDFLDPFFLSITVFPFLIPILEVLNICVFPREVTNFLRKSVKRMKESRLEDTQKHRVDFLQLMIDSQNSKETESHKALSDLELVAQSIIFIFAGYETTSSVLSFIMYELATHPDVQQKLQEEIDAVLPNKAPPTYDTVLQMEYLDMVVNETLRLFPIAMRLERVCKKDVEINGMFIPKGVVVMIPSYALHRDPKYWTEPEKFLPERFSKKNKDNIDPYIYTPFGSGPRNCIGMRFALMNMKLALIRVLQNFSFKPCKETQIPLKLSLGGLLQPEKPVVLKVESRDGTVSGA

CCCCCCCCCCCCCO
not listed: CYP4A11 (gene 1579)
inactive: all other assays above

Cc1nc(-c2ccc3c(c2)CCN(CCC2CCC(NC(=O)/C=C/c4ccc(F)cc4)CC2)CC3)no1 (stereo unspecified)
not listed: CYP4A11 (gene 1579)
inactive: all other assays above

Cc1cc(NC(=O)C(=O)O)cc(C)c1Oc1ccc(O)c2c1CCC2
active: [2] 0.00228 µM | [4] 0.00316 µM | [5] 0.618 µM | CYP2E1 (gene 1571) 1.2 µM | [6] 13.8 µM
inactive: [1] | [3] | CYP2C8 (gene 1558) | CYP2C9 (gene 1559)

CC(C)c1ccc(C(=O)N=C(N)N)cc1S(C)(=O)=O
active: [2] 0.452 µM | [3] 0.409 µM | [4] 0.464 µM | [5] 13.1 µM | CYP2C8 (gene 1558) 0.578 µM | CYP4A11 (gene 1579) 0.297 µM | [6] 9.24 µM
inactive: [1] | CYP2C9 (gene 1559) | CYP2E1 (gene 1571)

Cc1ccc(C)c(C)c1
inactive: all assays above

COc1cc(S(=O)(=O)O)c(C)cc1N=Nc1c(O)ccc2cc(S(=O)(=O)O)ccc12
inactive: all assays above

CCc1c(C(=O)NN2CCCCC2)nn(-c2ccc(Cl)cc2Cl)c1-c1ccc(Br)cc1
inactive: [1] | [3]
active: [2] 91.8 µM | [4] 30 µM | [5] 34.6 µM | CYP2C8 (gene 1558) 23.6 µM | CYP2C9 (gene 1559) 30.4 µM | CYP2E1 (gene 1571) 22.4 µM | CYP4A11 (gene 1579) 15.9 µM | [6] 31.7 µM

CCCCCCCCCCCCCCCCCC(=O)O
inactive: all assays above

CC(=O)OC/C=C(\C)CCC=C(C)C
inactive: all assays above

Cc1ccc(C)c(O)c1C
active: [2] 50 µM
inactive: all other assays above

Cc1oc(-c2ccccc2)nc1CCOc1cccc2c1ccn2CCC(=O)O
active: [3] 50 µM | [4] 88.5 µM | [5] 83.4 µM | CYP2C8 (gene 1558) 80.5 µM | CYP2C9 (gene 1559) 77.9 µM | CYP2E1 (gene 1571) 62.6 µM | CYP4A11 (gene 1579) 85.9 µM | [6] 80.1 µM
inactive: [1] | [2]

OC[C@@H](O)[C@@H](O)[C@H](O)[C@H](O)CO
not listed: CYP4A11 (gene 1579)
inactive: all other assays above

CCCCCCCCCCC
inactive: all assays above

CCOC(=O)CCC(=O)OCC
active: [3] 87.3 µM | [4] 19.3 µM
inactive: all other assays above

Cc1ccccc1Cl
not listed: CYP4A11 (gene 1579)
inactive: all other assays above

Cc1cc(=O)[nH]c(=S)[nH]1
active: [2] 50 µM
inactive: all other assays above

CC(C)(C)c1cc(O)c(C(C)(C)C)cc1O
active: [3] 81.1 µM

Nc1ccc2c(c1)C(=O)c1ccccc1C2=O
active: [2] 4.96 µM | [4] 11.3 µM | CYP2C8 (gene 1558) 3.97 µM | CYP2C9 (gene 1559) 1.04 µM | CYP2E1 (gene 1571) 14.3 µM
inactive: [1] | [3] | [5] | [6]

Clc1cc(Cl)c(Cl)cc1Cl
not listed: CYP4A11 (gene 1579)
inactive: all other assays above

CCCCCCCCCCCCCCCC
active: [2] 50 µM
not listed: CYP4A11 (gene 1579)
inactive: all other assays above

CC(=O)OCCOCCOCCOC(C)=O
not listed: CYP4A11 (gene 1579)
inactive: all other assays above

Oc1ccc2ccccc2c1N=Nc1ccccc1
active: [2] 0.232 µM | [4] 31.5 µM | [5] 9.92 µM | CYP2C8 (gene 1558) 9.55 µM | CYP2C9 (gene 1559) 9.92 µM | CYP2E1 (gene 1571) 21.5 µM | [6] 1.81 µM
inactive: [1] | [3]
